Screening data deposited in PubChem by National Center for Advancing Translational Sciences (NCATS).
Sampled rows, rich in hits. Any-hit rate of the full collection: about 5.7%.
PI4K2A block: blocks human PI4K2A kinase activity. Q9BTU6. purified PI4K2A, ADP-Glo luminescence, 1 h; hits give low values. activity change, negative = inhibition, % at 76.9 µM. 0.13% of 420,000 active; in the data active = activity change below about -50%; inconclusive = mostly about -30% to -49%
Target sequence (Q9BTU6 whole entry, looked up): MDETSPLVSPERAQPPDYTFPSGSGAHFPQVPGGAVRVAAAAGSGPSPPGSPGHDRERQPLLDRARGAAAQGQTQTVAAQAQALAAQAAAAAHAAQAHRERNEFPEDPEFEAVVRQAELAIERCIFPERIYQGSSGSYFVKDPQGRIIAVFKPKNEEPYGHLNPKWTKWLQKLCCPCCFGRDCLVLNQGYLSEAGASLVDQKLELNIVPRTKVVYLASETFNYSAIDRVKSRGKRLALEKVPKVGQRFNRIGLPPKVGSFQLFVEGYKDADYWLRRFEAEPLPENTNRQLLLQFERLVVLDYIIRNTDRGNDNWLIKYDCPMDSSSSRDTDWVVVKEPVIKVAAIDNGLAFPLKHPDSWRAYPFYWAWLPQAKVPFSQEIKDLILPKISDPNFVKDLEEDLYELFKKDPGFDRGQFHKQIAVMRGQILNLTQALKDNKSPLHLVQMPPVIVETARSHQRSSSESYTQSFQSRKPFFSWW
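PI4K2A activity was measured by ADP-Glo luminescence: enzyme (4 ug/mL stock) and phosphatidylinositol (1.2 mM stock) in Tris pH 7.5/MgCl2/EGTA/Triton X-100 buffer were reacted with ATP (300 microM stock) for one hour at ambient temperature.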
Giardia kill: Giardia lamblia killing; Giardia lamblia trophozoite viability; activity change, % at 7.66 µM, hits read low; 0.15% of 340,000 active; AID 540267; in the data active = activity change below about -80%; inconclusive = between about -30% and that limit;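 note: parasites exposed to compound for two days anaerobically before the ATP read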
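Each well holds 100 Giardia trophozoites and compound. After two days (48 hrs) at 37 deg C in anaerobic conditions, ATP is quantified by luminescence.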
KB-V1 MDR tox: KB-V1 MDR subline cytotoxicity; KB-V1 MDR cells viability, CellTiter-Glo, 72 h; Potency, µM (doses to about 46.1 µM), hits mostly cytotoxic; 3.4% of 400,000 active; note: nearly all actives have a fitted effect of over 60% in size
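Compound-treated KB-V1 multidrug-resistant cells, 72 h, 37 degrees C; viability by CellTiter-Glo. Fitted qHTS curves give the values.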
Nrf2 block: inhibitors of Nrf2 signaling | A549 ARE-Fluc reporter, luciferase luminescence, 18-24 h | Potency, µM (top dose mostly 46 µM), actives largely listed as inhibitors | AID 504444 | 2.1% of 360,000 active; note: nearly all actives have a fitted effect of over 60% in size
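A549 ARE_Fluc cells (5000/well, 5% FBS OPTI-MEM) pre-incubated 2 h, then treated with compounds 18-24 h at 37C/5% CO2 in concentration-response. CellTiter-Fluor viability read first; BugLite luciferase luminescence after 15 min at room temperature gives Nrf2 activity.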
KB-3-1 tox: KB-3-1 parental cell cytotoxicity; KB-3-1 viability, CellTiter-Glo ATP luminescence, 72 h; 1.4% of 400,000 active; Potency, µM (top dose mostly 46.1 µM), actives largely listed as cytotoxic; AID 1347075; note: nearly all actives have a fitted effect of over 60% in size
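Cells are dispensed, compounds pinned in, plates held at 37 °C for 72 h, then CellTiter-Glo is added and luminescence read after 10 minutes. Cell line: parental KB-3-1 in phenol-red-free DMEM, 10% FBS.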
A549 viability: kills or reduces viability of A549 cells in Nrf2 counter-screen; 0.16% of 390,000 active; Potency, µM (series often up to 46 µM), actives largely listed as inhibitors; A549 ARE-Fluc cells, CellTiter-Fluor viability, 18-24 h
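Cytotoxicity counterscreen: CellTiter-Fluor fluorescence was measured in A549 ARE_Fluc cells after 18-24 h of compound exposure in a concentration series. The subsequent BugLite luminescent read reports ARE-luciferase activity.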
Numbers stand for hits; 0 = inactive; ? = inconclusive; - = no result shown. Unless noted, calls come from the whole dose curve; as a rule, active = well fitted curve in the direction sought with a large enough effect; inconclusive = small, poorly fitted or top-dose-only effect, or another doubt; inactive = no such curve, though single readings can be large; an effect the other way counts as inactive or inconclusive.

SMILES	PI4K2A block	Giardia kill	KB-V1 MDR tox	Nrf2 block	KB-3-1 tox	A549 viability
CCCCCCNC(=O)c1c(O)c2cccc3c2n(c1=O)CCC3	0	0	0	0	0	0
COc1ccc(NC(=O)CN(c2ccc([N+](=O)[O-])cc2)S(=O)(=O)c2ccccc2)cc1	0	0	16µM	0	0	0
COc1ccc(N(CC(=O)NCCSCc2ccc(C)cc2)S(=O)(=O)c2ccccc2)cc1	0	0	6.5µM	?	?	?
COc1nc(C)ccc1-c1noc(-c2ccccn2)n1	0	0	12µM	-	0	0
CC(C)Oc1cccc(C(=O)C2CCCN(C(=O)c3cc(C4CC4)[nH]n3)C2)c1 (stereo not drawn)	0	0	0	0	0	0
C=CCn1c2ccccc2c2n[nH]c(=S)nc21	0	0	?	0	0	0
COc1cccc(-c2csc(N3CCN(C(=S)NCC(C)C)CC3)n2)c1	0	0	0	18.4µM	0	0
CCOc1ccc(S(=O)(=O)n2cc(-c3ccc(F)cc3)c(N)n2)cc1	0	0	16µM	-	0	0
CN1CC=C2C(C#N)=C(N)C(C#N)(C#N)[C@H](c3cccs3)[C@H]2C1	0	0	0	0	0	0
CN1/C(=C\C(=O)C[n+]2ccc3ccccc3c2)C(C)(C)c2ccccc21	0	0	0	10.3µM	?	?
O=C1C(Cl)=C(N2CCOCC2)C(=O)N1CCc1ccccc1	0	0	14.6µM	?	0	0
CC(=O)c1ccc(N2C(=O)Nc3ccccc3S2(=O)=O)cc1	0	-	0	-	0	0
O=C(OC12CCCN(C1)/C(=C/c1ccc(Cl)cc1)C2)C1CCCC1 (stereo not drawn)	0	-	-	-	-	-
CNC(=S)NNC(=O)c1cccn(Cc2ccc(Cl)c(Cl)c2)c1=O	0	0	?	?	0	0
CCCCN(C)C(=O)c1ccc2c(c1)N(Cc1cccc(F)c1)C(=O)c1ccccc1S2	0	-	?	-	0	0
CCOC(=O)CN1CCc2c(C)nc3c(-c4ccc(OC)c(OC)c4)cnn3c21	0	0	8.2µM	0	0	0
C=CCC12C=C(OC)C(=O)C(C1=O)C1c3ccccc3CC12 (stereo not drawn)	0	-	-	-	-	-
Cc1ccc(S(=O)(=O)Oc2cccc(/C=N/n3cnnc3)c2)cc1	0	0	18µM	?	?	0
COc1cccc(NC(=O)NC2CCCCN(Cc3ccccc3C)C2=O)c1 (stereo not drawn)	0	-	-	-	-	-
CCc1c(C)c2ccccc2[nH]c1=O	-	-	2.3µM	-	4.1µM	-
COc1ccc(CNC(=O)c2cnn(-c3ccc(F)cc3)c2-n2cccc2)cc1	0	-	?	?	0	0
COc1cc(Cl)c(NS(=O)(=O)c2ccc(-c3ccc(=O)[nH]n3)o2)c(OC)c1	0	0	?	0	0	0
Cc1cc(C)c(S(=O)(=O)Nc2ccccc2)c(C)c1	0	0	18.4µM	0	0	0
Cc1ccccc1NC(=O)CSCc1nc(N)nc(Nc2ccccc2C)n1	0	0	0	0	0	0
O=C(CCc1ccccc1-c1ccccc1CCNC(=O)c1ccccc1)NCc1ccccc1	0	-	-	-	-	-
SMILES	PI4K2A block	Giardia kill	KB-V1 MDR tox	Nrf2 block	KB-3-1 tox	A549 viability
CN(Cc1cnc2nc(N)nc(N)c2n1)c1ccc(C(=O)NC(CCC(=O)O)C(=O)O)cc1C(F)(F)F (stereo not drawn)	0	0	?	?	0.013µM	0
Cc1nn(-c2ccccc2)c(Cl)c1CN(C(=O)CCl)c1ccc(Cl)cc1	0	0	21µM	0	?	0
CCSc1ncc(Cl)c(C(=O)N(Cc2ccc(N(C)C)cc2)Cc2ccco2)n1	0	-	-	18.4µM	-	0
CC(=O)N1CCN(C(=O)CCc2nc3ccccc3c(=O)[nH]2)CC1	0	0	0	-	0	0
COc1cccc(/C=C2\CC3(OC(=O)c4ccc(F)cc4)CCCN2C3)c1 (stereo not drawn)	0	-	-	-	-	-
O=C1CCC[C@@H]2Cc3nc4ccc(O)cc4cc3[C@@H]3CCN1[C@H]23	0	0	0	0	0	0
CN(C)c1ccc(/C=C/c2ccnc3cc(Cl)ccc23)cc1	-	-	0	-	?	-
O=[N+]([O-])c1cc(-c2ccccc2)cc([N+](=O)[O-])c1O	0	0	21µM	16µM	16µM	?
O=C(Nc1ccc(N2CCOCC2)cc1)c1ccc(Cl)nc1	0	0	0	0	0	0
CSc1ccc(/C=N/NC(=O)CNc2cccc3ccccc23)cc1	0	0	0	0	0	0
Cc1ccc(NS(=O)(=O)c2ccc(C(=O)N3CCC3)cc2)cc1	0	0	0	?	0	0
Cc1ccc(S(=O)(=O)Nc2ccc3nc(C)sc3c2)cc1	0	0	?	15µM	0	0
Cc1cccc2cc(CN(Cc3nnnn3Cc3ccco3)C3CCCC3)c3nnnn3c12	0	0	12µM	0	0	0
COc1ccccc1Nc1nc(N)nc(CSC(=S)N2CCN(c3ccccc3)CC2)n1	0	0	?	0	0	0
N#CCSc1ncccc1-c1nc2ccccc2[nH]1	0	0	0	-	0	0
O=C(NCCN1CCOCC1)C1(C(F)(F)F)CC(CCCO)CCCO1 (stereo not drawn)	-	0	-	0	-	0
CCOC(=O)c1c(C)[nH]c(C(=O)N/N=C/c2cc([N+](=O)[O-])ccc2O)c1C	0	0	?	0	12µM	0
O=C(NC(=S)N1CCN(C(c2ccccc2)c2ccccc2)CC1)c1ccc(S(=O)(=O)N2CCOCC2)cc1	0	0	21µM	0	0	0
CC1CN(S(=O)(=O)c2cccc(C(=O)N=c3sccn3C)c2)CC(C)O1 (stereo not drawn)	0	0	0	12µM	0	0
C=CCNC(=S)NNC(=O)c1cccn(Cc2ccc(Cl)c(Cl)c2)c1=O	0	0	16µM	?	?	0
COCCCNC(=S)N(Cc1ccccc1)Cc1ccccc1	0	0	18µM	0	0	0
c1cnc(SCC2CCCCC2)c(-c2nc3ccccc3[nH]2)c1	0	-	-	-	-	-
COc1ccc(NC(=O)C(=O)NCC2CCCN2S(=O)(=O)c2ccc(C)cc2)cc1 (stereo not drawn)	0	0	0.23µM	?	0.15µM	0
Cc1cnccn1	-	-	0	-	0	-
COC(=O)c1[nH]c2ccccc2c1NC(=O)CNC1CCCCC1	0	0	18.4µM	0	0	0
SMILES	PI4K2A block	Giardia kill	KB-V1 MDR tox	Nrf2 block	KB-3-1 tox	A549 viability
O=C(CCSCc1ccc(Cl)cc1)N1CCN(c2ccccc2F)CC1	0	-	-	-	-	0
O=C(CCc1nc2ccccc2c(=O)[nH]1)N1CCN(c2ccc(F)cc2)CC1	0	0	?	16µM	0	0
COc1ccc(NC(=O)CSc2nnc(-c3ccccc3Cl)n2Cc2ccco2)c(OC)c1	0	0	0	0	0	0
CCN(C(=O)COC(=O)CCOc1ccc(C(C)(C)C)cc1)c1c(N)n(Cc2ccccc2)c(=O)[nH]c1=O	0	0	0	0	26µM	0
O=C(/C=C/c1cccs1)Nc1nccs1	0	0	0	?	0	0
c1ccc(CN2C3=NCCN3c3ccccc32)cc1	0	0	0	0	0	0
CCOc1ccc(CCNC(=O)CCn2ccc3cc(S(=O)(=O)N4CCCC4)ccc32)cc1	0	0	0	25.9µM	0	0
